The supplement of paper PMC10600219
Several values for one entry are separate records, joined by “and”; a condition that tells them apart may be missing. Equal values may be shown once. Over roughly 2,800 compounds, “cell viability relative to vehicle” has its median near 1.1; the lowest 2% begin near 0.19. The sample holds the lowest values, similar compounds and a random draw of the others, so the mix is not that of the screen.

tested on: NCI-H2228 parental; test: cell viability relative to vehicle (fraction of vehicle); NCI-H2228 is an ALK-positive lung cancer line and DTP means drug-tolerant persister; higher = less growth inhibition; details: 100 nM; treatment time 6 days
How it was run: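 The 3114-agent TargetMol anti-cancer compound library was tested at 100 nM for 6 days on parental NCI-H2228 cells and on persister cells derived with 1000 nM of a targeted drug for 13 days. ATP readout by the CellTiter-Glo 3D Cell Viability Assay gave cell viability relative to DMSO vehicle-treated cells.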

| SMILES | cell viability |
| --- | --- |
| Nc1nc(Cl)nc2c1ncn2[C@H]1C[C@H](O)[C@@H](CO)O1 [Cladribine] | 0.201 |
| Nc1nc(F)nc2c1ncn2[C@@H]1O[C@H](CO)[C@@H](O)[C@@H]1O [Fludarabine] | 1.12 |
| Nc1nc(Cl)nc2c1ncn2[C@@H]1O[C@H](CO)[C@@H](O)[C@@H]1F [Clofarabine] | 0.151 |
| NS(=O)(=O)Oc1ccc2c3c(c(=O)oc2c1)CCCCC3 [Irosustat] | 1.04 |
| O=C(O)c1ccc(S(=O)(=O)NC2CCCCC2)cc1 | 0.986 and 1.12 |
| CC(C)c1cc(C(=O)N2Cc3ccc(CN4CCN(C)CC4)cc3C2)c(O)cc1O [Onalespib] | 0.29 |
| C[C@@H](Oc1cc(-n2cnc3ccc(CN4CCN(C)CC4)cc32)sc1C(N)=O)c1ccccc1C(F)(F)F | 0.156 |
| COc1ccc(CC(C)(C)NC[C@H](O)c2cc(O)cc3c2OCC(=O)N3)cc1 [Olodaterol] | 0.923 |
| Cc1ccc(/C=C2\CNC/C(=C\c3ccc(C)cc3)C2=O)cc1 | 1.06 |
| c1ccc(CNc2ccccc2)cc1 [N-Phenylbenzylamine] | 1.16 |
| Cc1cc(O)c(-c2ccc(C(C)CN)cc2)c2c1[nH]c(=O)c1sccc12 (stereo unspecified) | 0.116 |
| COC(=O)c1ccc(O)c(OC)c1 [Methyl Vanillate] | 1.18 |
| COc1ccc(-c2ccc3ncc4c(c3c2)n(-c2ccc(N3CCNCC3)c(C(F)(F)F)c2)c(=O)n4C)cn1 | 0.172 |
| Cn1c(=O)n(-c2ccc(C(C)(C)C#N)cc2)c2c3cc(-c4cnc5ccccc5c4)ccc3ncc21 [Dactolisib] | 0.258 |
| CCC(=O)N1CCN(c2ccc(-n3c(=O)ccc4cnc5ccc(-c6cnc7ccccc7c6)cc5c43)cc2C(F)(F)F)CC1 [Torin 1] | 0.306 |
| NC(=O)c1ccc2nc(-c3ccc(Oc4ccc(Cl)cc4)cc3)[nH]c2c1 | 0.996 |
| Nc1ccc(Cl)cc1C(=O)O [2-Amino-5-chlorobenzoic acid] | 1.16 |
| Cc1nc(Nc2ncc(C(=O)Nc3c(C)cccc3Cl)s2)cc(N2CCN(CCO)CC2)n1 [Dasatinib] | 0.872 |
| Cc1nc(Nc2ncc(C(=O)Nc3c(C)cccc3Cl)s2)cc(N2CCN(CCO)CC2)n1 [Dasatinib monohydrate] | 0.77 |
| Cc1cc(Nc2cc(N3CCN(C)CC3)nc(/C=C/c3ccccc3)n2)n[nH]1 | 0.803 |
| Cc1cc(Nc2cc(N3CCN(C)CC3)nc(Sc3ccc(NC(=O)C4CC4)cc3)n2)n[nH]1 [Tozasertib] | 0.158 |
| O=C(O)c1ccc(CN2C[C@@H]3C[C@H]2CN3Cc2ccc(Oc3ccc(-c4ncco4)cc3)cc2)cc1 [Acebilustat] | 1.05 |
| CN1C(=O)C(C)(C)Oc2c(-c3cn(C)c(=O)c4[nH]ccc34)cc(S(C)(=O)=O)cc21 | 0.935 |
| C(=N\NC1=NCCN1)/c1c2ccccc2c(/C=N/NC2=NCCN2)c2ccccc12 [Bisantrene] | 1.01 |
| CC(C)=CCc1cc(-c2coc3cc(O)ccc3c2=O)ccc1O [Neobavaisoflavone] | 1.17 |
| CC(=O)NCCC(=O)O | 0.856 |

| SMILES | cell viability |
| --- | --- |
| COc1cc(/C=C2/SC(=S)NC2=O)ccc1OCC(=O)O | 1.1 |
| CCOc1cc(C(=O)N2CCC(N3CCN(C)CC3)CC2)ccc1Nc1ncc2c(n1)N(C1CCCC1)c1ccccc1C(=O)N2C | 1.23 |
| COc1cc(C(=O)NC2CCN(C)CC2)ccc1Nc1ncc2c(n1)N(C1CCCC1)CC(F)(F)C(=O)N2C | 0.171 |
| CC[C@@H]1C(=O)N(C)c2cnc(Nc3ccc(C(=O)N[C@H]4CC[C@H](N5CCN(CC6CC6)CC5)CC4)cc3OC)nc2N1C(C)C [Volasertib] | 0.192 |
| CC[C@@H]1C(=O)N(C)c2cnc(Nc3ccc(C(=O)NC4CCN(C)CC4)cc3OC)nc2N1C1CCCC1 | 0.167 |
| COc1cc(C(=O)N2CCC(N3CCN(C)CC3)CC2)ccc1Nc1ncc2c(n1)N(C)c1ccccc1C(=O)N2C | 1.11 |
| CCOc1cc(N2CCC(O)CC2)ccc1Nc1ncc2c(n1)N(C1CCCC1)CCC(=O)N2C | 1.15 |
| FC(F)(F)c1ccccc1-c1nc(NCc2cccs2)c2ccccc2n1 | 1.04 |
| CC(CCc1ccccn1)(CCc1ccccn1)C(=O)c1ccccc1 [JAK2 Inhibitor V] | 1.08 |
| COc1cc2ncnc(Nc3ccc(Oc4ccccc4)cc3C)c2cc1OC | 0.96 |
| CCc1ccc(-c2nc(CSCC(=O)NCCc3ccccc3)c(C)o2)cc1 | 1.1 |
| COc1cc(N(C)C)cc(CN(C)CCc2ccc([N+](=O)[O-])cc2)c1O [CDC25 Phosphatase Inhibitor I] | 1.05 |
| O=C(O[C@@H]1Cc2c(O)cc(O)cc2O[C@H]1c1cc(O)c(O)c(O)c1)c1cc(O)c(O)c(O)c1 [(-)-Gallocatechin gallate] | 1.07 |
| O=C1NCCSc2c1sc1ccc(O)cc21 | 1.05 |
| Cc1csc(-c2nnc(Nc3ccc(Oc4ncccc4-c4ccnc(N)n4)cc3)c3ccccc23)c1 | 0.143 |
| C[C@@H]1CCCCCCCCCCCCC(=O)C1 [Muscone] | 1.13 |
| COC[C@H](NC(=O)c1cnc(C)s1)C(=O)N[C@@H](COC)C(=O)N[C@@H](Cc1ccccc1)C(=O)[C@@]1(C)CO1 [Oprozomib] | 0.176 |
| CC(NC(=O)C(Cc1ccccc1)NC(=O)OCc1ccccc1)C(=O)CF (stereo unspecified) | 1.1 |
| CC(=O)NC(Cc1ccccc1)C(=O)O (stereo unspecified) [Afalanine] | 1.04 |
| Cn1c(=O)c(Oc2ccc(F)cc2F)cc2cnc(NC(CCO)CCO)nc21 [Pamapimod] | 1.05 |
| C[C@@H]1CC[C@@]2(NC1)O[C@H]1C[C@H]3[C@@H]4CC=C5C[C@@H](O[C@@H]6O[C@H](CO)[C@H](O)[C@H](O[C@@H]7O[C@H](CO)[C@@H](O)[C@H](O)[C@H]7O)[C@H]6O[C@@H]6O[C@@H](C)[C@H](O)[C@@H](O)[C@H]6O)CC[C@]5(C)[C@H]4CC[C@]3(C)[C@H]1[C@@H]2C [Solasonine] | 1.1 |
| Cn1cc(-c2cc3c(N4CCN(c5ncc([C@@](C)(N)c6ccc(F)cc6)cn5)CC4)ncnn3c2)cn1 [Avapritinib] | 0.846 |
| CCCC(C)NC(=O)c1ccc(Cl)c(Cl)c1 (stereo unspecified) | 1.06 |
| C[C@H](NC(=O)CNC(=O)c1cccc(Cl)c1)c1ccccc1 | 1.09 |
| CC(C)C[C@H](NC(=O)CNC(=O)c1cc(Cl)ccc1Cl)B(O)O [Ixazomib] | 0.121 |
| CC(C)C[C@H](NC(=O)CNC(=O)c1cc(Cl)ccc1Cl)B1OC(=O)C(CC(=O)O)(CC(=O)O)O1 | 0.106 |

| SMILES | cell viability |
| --- | --- |
| CCNC(=O)Nc1ccc(-c2nc(N3CCOC[C@@H]3C)c3c(n2)C(C)(C)S(=O)(=O)C3)cc1 | 0.547 |
| CCn1nc(C2CCN(C(=O)CCO)CC2)nc1-c1cnc(N)c(-c2nnc(C(C)(C)C)o2)n1 | 1.04 |
| COc1cc(OCc2cccc(-c3ccccc3)c2C)cc(OC)c1CN1CCCC[C@H]1C(=O)O [PD-1/PD-L1 inhibitor 1] | 1.09 |
| Nc1n[nH]c2cc(-c3ccc(=O)n(Cc4cccc(Cl)c4)c3)ccc12 | 1 |
| Cc1cc(-n2cccc2)c(S(C)(=O)=O)cc1C(=O)N=C(N)N [Eniporide] | 1.24 |
| Nc1nccc(Oc2ccc3c(C(=O)Nc4cccc(C(F)(F)F)c4)cccc3c2)n1 | 1.15 |
| C=C1CCC[C@]2(C)C[C@]3(O)OC(=O)C(C)=C3C[C@@H]12 [Atractylenolide III] | 1.1 |
| COc1nccnc1NS(=O)(=O)c1ccc(NC(=O)/C=C/c2ccc([N+](=O)[O-])s2)cc1 [Necrosulfonamide] | 1.13 |
| O=C(COCC(=O)N1CCN(C(c2ccccc2)c2ccccc2)CC1)Nc1ccc(Cl)cc1C(=O)O [TM5275 sodium] | 0.996 |
| NCCC(=O)O [beta-Alanine] | 1.24 |
| CC(C)S(=O)(=O)c1ccc2nccc(Nc3ccc4scnc4c3)c2c1 | 1.08 |
| Nc1nc2[nH]cc(CCc3ccc(C(=O)N[C@@H](CCC(=O)O)C(=O)O)cc3)c2c(=O)[nH]1 [Pemetrexed Disodium Hydrate] | 0.187 |
| Nc1nc(=O)c2c([nH]1)NC[C@H](CNc1ccc(C(=O)N[C@@H](CCC(=O)O)C(=O)O)cc1)N2C=O [Calcium Levofolinate] | 1.15 |
| Cc1ccc2nc(N)[nH]c(=O)c2c1Sc1ccncc1 [Nolatrexed] | 1.04 |
| COc1c2c(cc3c1-c1c(cc4c(c1OC)OCO4)C[C@H](C)[C@H](C)C3)OCO2 [Schisandrin C] | 0.951 |
| N#CC(=Cc1cc(Cl)cc(Cl)c1)c1cccnc1 | 1.14 |
| CCN(CC)CCOc1ccc(Nc2nc(-c3ccccc3NC(=O)CCN3CCN(C)CC3)nc3ccccc23)cc1 | 1.15 |
| CC(C)Oc1ccc(C(=O)N[C@H](CNC(=O)CN(C)C)Cc2ccc(-c3cn4cccc([C@H](C)O)c4n3)cc2)cc1Cl | 0.15 |
| COc1ccc(-c2cc(=O)c3c(O)cc(O[C@@H]4O[C@H](CO[C@@H]5O[C@@H](C)[C@H](O)[C@@H](O)[C@H]5O)[C@@H](O)[C@H](O)[C@H]4O)cc3o2)cc1 [Linarin] | 1.02 |
| NC(=O)c1[nH]cnc1N [4-Amino-5-imidazolecarboxamide] | 1.23 |
| CCn1cc(-c2cccc(C(F)(F)F)c2)c2sc(C(=N)NC3CCS(=O)(=O)CC3)cc2c1=O | 1.1 |
| CC(C)c1nc(CN(C)C(=O)N[C@@H](CCN2CCOCC2)C(=O)N[C@H](CC[C@H](Cc2ccccc2)NC(=O)OCc2cncs2)Cc2ccccc2)cs1 [Cobicistat] | 1.14 |
| COc1ccc(C[C@H](NC(=O)[C@H](C)NC(=O)CN2CCOCC2)C(=O)N[C@@H](Cc2ccccc2)C(=O)C2(C)CO2)cc1 (stereo in doubt) | 0.878 |
| CC(C)C[C@H](NC(=O)[C@H](CCc1ccccc1)NC(=O)CN1CCOCC1)C(=O)N[C@@H](Cc1ccccc1)C(=O)N[C@@H](CC(C)C)C(=O)[C@@]1(C)CO1 [Carfilzomib] | 0.0349 |
